High-throughput results: PubChem, National Center for Advancing Translational Sciences (NCATS)
PNC inhibitor: perinucleolar compartment assembly inhibition; hit rate 3.1% among 140,000; PC3M PTB-GFP, PNC prevalence imaging, 16 h; active compounds read low; AID 2417; activity change (PNC), negative = inhibition, % at 10 µM;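 active means readout at or below -70, meaning at least 70% loss of cells showing the perinucleolar compartment, a nuclear body marking cancer cells; inconclusive means readout between -30 and a set limit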
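PC3M cells stably expressing PTB-GFP, 750–1000 cells/well, treated 16 h at 37 °C with compound (23 nl of library stock), in duplicate. After paraformaldehyde fixation and Hoechst stain, imaged at 20x; PNC prevalence scored by image analysis.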
HPGD block: inhibitors of human 15-hydroxyprostaglandin dehydrogenase (HPGD). purified HPGD, NADH fluorescence kinetic, PGE2 substrate. Potency, µM, usual class: inhibitors. AID 894. hit rate 4.3% among 150,000
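NADH formation kinetics: reaction with 30 uM PGE2 and 1 mM NAD+ (final), 20 nM enzyme, Tris-HCl pH 8 with Tween 20, after 15 min compound preincubation at room temperature. Fluorescence change, last versus first of five reads.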
Lamin A splicing: changes lamin A minigene splicing in HeLa cells; HeLa LMNA splicing GFP/RFP minigene ratio, 48 h; Potency, µM (top dose mostly 46.1 µM), actives largely listed as inhibitors; hit rate 0.01% among 200,000; AID 1487; active means well fitted inhibition curve with a large enough effect in the signal ratio, with a control signal flat, not every such curve was filed as active; inconclusive means small, poorly fitted or top-dose-only effect, or effect the other way, or a change in a side signal; the % refers to the signal ratio
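Read-out is the ratio of GFP to DsRed2 object intensity, acquired by 488 nm laser-scanning cytometry on HeLa lamin A-EGFP minigene reporter cells. Compound incubation 48 hrs at 37 °C in Opti-MEM with 2% FBS; DMSO 0.5% final.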
ALDH1A1 inh: inhibitors of human aldehyde dehydrogenase 1A1; Potency, µM (series often up to 75.3 µM), actives largely listed as inhibitors; hit rate 7.3% among 220,000; Purified ALDH1A1, NADH fluorescence, propionaldehyde substrate
Target sequence (P00352 whole entry, looked up): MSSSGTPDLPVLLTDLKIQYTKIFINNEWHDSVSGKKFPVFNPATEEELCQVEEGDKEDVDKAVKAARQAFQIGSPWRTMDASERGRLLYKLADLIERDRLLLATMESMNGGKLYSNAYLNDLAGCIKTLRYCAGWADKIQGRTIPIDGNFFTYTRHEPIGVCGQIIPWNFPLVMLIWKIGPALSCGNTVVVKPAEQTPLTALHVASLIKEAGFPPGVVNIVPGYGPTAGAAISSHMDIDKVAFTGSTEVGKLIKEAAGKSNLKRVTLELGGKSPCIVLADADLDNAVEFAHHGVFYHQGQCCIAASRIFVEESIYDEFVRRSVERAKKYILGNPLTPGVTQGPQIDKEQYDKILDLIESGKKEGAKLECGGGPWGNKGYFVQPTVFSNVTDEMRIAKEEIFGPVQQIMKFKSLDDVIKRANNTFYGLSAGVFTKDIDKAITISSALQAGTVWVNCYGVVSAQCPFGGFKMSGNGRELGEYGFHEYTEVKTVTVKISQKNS
Luc counter: blocks Kinase-Glo luciferase, a counter-screen artifact; Q27757; Kinase-Glo luciferase, ATP luminescence, 8 min; Potency, µM (top dose mostly 38.3 µM), actives largely listed as inhibitors; hit rate 0.28% among 200,000; active means well fitted inhibition curve with a large enough effect; inconclusive means small, poorly fitted or top-dose-only effect; further: nearly all actives have a fitted effect of over 60% in size
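Recombinant Kinase-Glo luciferase, 10 uM ATP (linear range), luciferin; imidazole pH 7.2 / KCl / MgCl2 / Tween / BSA buffer; 8 min RT; luminescence.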
Hits are given with their value; - = inactive; ? = inconclusive; . = not tested or not shown; [ ] = remark or other dose. In the library only some 10% were active in any assay of this set; here they are far more common. Unless noted, the call rests on the fitted dose curve; in most records, active means well fitted inhibition curve with a large enough effect (not every such curve was filed as active); inconclusive means small, poorly fitted or top-dose-only effect, or another doubt; inactive means no such curve, though single readings can be large or run the other way.

SMILES	PNC inhibitor	HPGD block	Lamin A splicing	ALDH1A1 inh	Luc counter
CC1(C)Cc2nc3sc4c(=O)n(CC(=O)NCc5ccco5)cnc4c3cc2CO1	-	?	-	22.4µM	-
CC(Sc1nc(-c2ccc(F)cc2)cs1)C(=O)Nc1ccc(Cl)cn1 (centres undefined)	-100	-	-	-	-
CCOc1ccc(Br)cc1/C=N/O	-	11.2µM	-	-	-
CCOC(=O)c1c(NS(C)(=O)=O)sc2c1CCC(C)C2 (centres undefined)	-	-	-	?	-
COc1ccc(OC)c(CNS(=O)(=O)c2ccc(-c3coc(C)n3)cc2)c1	.	.	-	.	.
CCS(=O)(=O)Nc1ccc(Cc2ccc(NS(=O)(=O)CC)cc2)cc1	?	5.62µM	?	-	-
COc1ccc(C2=CC(=O)OC3(CCCC3)O2)cc1	-	-	-	13µM	-
Cc1csc2c(SCC(=O)NNC(=O)C(Cl)Cl)ncnc12	.	.	-	28µM	.
O=C(c1ccc(Cl)c(F)c1F)N1CCCC1	-	20µM	-	-	-
CC(C)CCN1CN(S(=O)(=O)c2cccs2)c2nc3ccccc3nc21	-	-	-	28µM	-
COc1cccc(-n2cnnn2)c1	-	-	-	-	-
O=C(Nc1ccc(Cl)cc1)OCCn1nnnc1C(c1ccccc1)N1CCOCC1 (centres undefined)	-	-	-	-	-
COc1cc2c(c3oc(-c4ccccc4)cc(=O)c13)C=CC(C)(C)O2	.	.	.	10µM	.
CCC(=O)/C=C/C1C(C)=CCCC1(C)C (centres undefined)	.	-	.	12.6µM	.
CN(C)C(=O)c1ccc(-c2nnc(NCc3ccccc3)c3ccccc23)cc1	-	2.5µM	-	?	-
O=C(CSc1nccn1-c1cccc(Cl)c1)NC1CCCC1	-	16µM	-	-	-
Cc1cc(C)n2c(SC/C(O)=C(\C#N)c3nc4ccccc4[nH]3)nnc2n1	-	?	-	18µM	-
Cn1c(=O)c2c(n3c4ccccc4nc13)NC(=O)CC2c1ccccc1F (centres undefined)	.	.	-	.	.
O=c1c2oc3ccccc3c2ncn1Cc1ccc(Br)cc1	.	.	-	.	.
COc1ccc2c(c1)O[C@H](c1ccc3c(c1)OCO3)[C@@H](OC(=O)NS(=O)(=O)c1ccc(C)cc1)C2=O	.	-	.	?	-
Cc1ccc(C(=O)OCC(=O)c2cc(C)n(CC3CCCO3)c2C)cc1 (centres undefined)	.	.	-	-	-
CCN(CC)C(=O)c1sc2c(c1C)c(=O)n(-c1ccc(C)c(C)c1)c(=O)n2Cc1cc(=O)n2c(C)cccc2n1	.	.	-	.	.
COc1cccc(CC(=O)N2CCc3nc(-c4ccc(OC)cc4C)c4c(c3C2)CO[C@@H](c2ccccc2)C4)c1	.	-	?	4µM	-[7.66 µM]
Cc1c(C(=O)N/N=C/C(C)C)[nH]c2ccc([N+](=O)[O-])cc12	-	-	-	14µM	-
O=S(=O)(CCOc1ccccc1)N1CCOCC1	-	-	-	20µM	-
SMILES	PNC inhibitor	HPGD block	Lamin A splicing	ALDH1A1 inh	Luc counter
CCN(CC)C(=O)c1sc(NC(=O)c2cccnc2)c(C(=O)OC)c1C	-	20µM	-	?	-
COCC(=O)C(C(=O)OC)[C@H](CCc1ccccc1)NC(=O)OC (some centres undefined)	.	-	.	-	-
COc1ccc(OC2C=CC(c3ccccc3)OC2CO)cc1 (centres undefined)	.	.	.	-[13.5 µM]	.
COC(=O)CN(n1cnnc1)S(=O)(=O)c1ccccc1Cl	?	-	-	-	-
CCCCn1nnnc1SCC(=O)c1ccc(C)c(C)c1	-	.	?	7.9µM	.
CC(Oc1ccc(C(=O)c2ccccc2)cc1)C(=O)Nc1ccc(S(N)(=O)=O)cc1 (centres undefined)	-	?	?	10µM	-
Clc1ccccc1-c1nnc2sc(-c3ccc4c(c3)OCO4)nn12	-	?	-	?	-
Nc1ncnc2nc(Cl)[nH]c12	.	-	-	-	-
Cc1ccc(Cc2cnc(NC(=O)CN3CCOCC3)s2)cc1Cl	-	-	?	-	-
COc1cc(Cl)c(C)cc1NC(=O)CSc1ccc(C)cc1	-	-	-	-	-
Cc1ccc(C(=O)N(Cc2nc(-c3ccc(C)cc3)no2)C(C)C)cc1	-	-	-	-	-
CC(=O)c1ccc(N2CCN(C(=O)c3ccc(Br)cc3)CC2)c(F)c1	?	28µM	-	10µM	-
C#CCOc1ccc(Br)cc1/C=N/O	-	14.1µM	-	-	-
CN(C)CCC[C@@H]1c2ccccc2Oc2ccc(C(F)(F)F)cc21	.	-	.	-[13.5 µM]	-[7.66 µM]
CC(=O)OCCNc1cc(N2CCN(C)CC2)c2noc3c2c1C(=O)c1ccccc1-3	-92.6	-	-	-	-
COc1cc(C)c(C)cc1S(=O)(=O)N1CCN(Cc2ccc3c(c2)OCO3)CC1	-	-	-	-	-
Cn1c(=O)[nH]c(=O)c2c1nc(Br)n2CCC(=O)c1ccccc1	-	-	-	3.5µM	-
O=C(C1=NN[C@@H]2C(=O)N(c3cccc(F)c3)C(=O)[C@H]12)c1cnccn1	.	.	.	6.31µM	.
COc1ccc(Oc2ncc3nc(-c4ccccc4)c(=O)n(Cc4cccs4)c3n2)cc1	.	?	.	?	-
C[C@@H]1CCN=C(N)S1	.	-	.	-	-
CCOc1nc(-c2ccccc2O)nc2ccccc12	?	13µM	-	-	-
Cc1ccc(N/C=C2/Sc3ccccc3NC2=O)cc1	.	.	?	22µM	-
Cc1cc(C)c(C#N)c(SCC(=O)N(C)C2CCCCC2)n1	?	-	?	17.8µM	-
Cc1nc(OCC(=O)c2ccc(Cl)cc2)c(C#N)c2c1COC(C)(C)C2	-	-	-	?	-
CCC(c1nnc(SCC(=O)NCCc2ccc(Cl)cc2Cl)o1)N(C)C (centres undefined)	-	14.1µM	-	15.8µM	-
COc1ccc(NC(=O)/C=C/C(=O)O)c([N+](=O)[O-])c1	.	.	.	19µM	.
O=c1c(-c2ccc(O[C@@H]3O[C@H](CO)[C@@H](O)[C@H](O)[C@H]3O)cc2)coc2cc(O)cc(O)c12	.	-	.	?	-
O=C1/C(=C\c2ccco2)SC(=S)N1C1CCS(=O)(=O)C1 (centres undefined)	.	.	.	22µM	.
CC(=O)N1CCc2cc(CNS(=O)(=O)c3cccs3)ccc21	.	.	-	.	.
Cc1ccc(OCC(=O)Nc2ccc(F)cc2)c([N+](=O)[O-])n1	.	.	-	?	-
